Our source for the outcome and AC50 values is PubChem BioAssay (EPA / NIEHS).

Inconclusive results are not listed. Active and inactive are the calls of the source. How the source made its calls, unless noted: active means hit-call score of the fitted dose curve at least 0.9, where 1 is the maximum; inactive means score below 0.9.

Assay [1] can be described thus: ATG_TAL_CIS: Attagene CIS-FACTORIAL HepG2 Assay for human TAL Basal Promoter (AID 2282966).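 Further: background control endpoint measuring basal TAL promoter reporter mRNA not a specific factor.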 The settings on record: HepG2 Attagene cis-factorial TAL promoter reporter; actives raise or lower the signal. In a few lines: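 RT-PCR plus capillary electrophoresis quantifies reporter mRNA induction in transiently transfected HepG2 cells after 24 h chemical treatment. DMSO serves as negative control and baseline for bidirectional fitting.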

A short description of assay [2]: ATG_TGFb_CIS: Attagene CIS-FACTORIAL HepG2 Assay for human Transforming Growth Factor (TGF) (AID 2282967). The conditions noted are these: HepG2 Attagene CIS TGFb reporter, mRNA transcription; actives raise or lower the signal. An outline of the steps:
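Readout: fluorescently labeled reporter cDNA fragments resolved by capillary electrophoresis after RT-PCR. Transfected HepG2 cells dosed for 24 h; endogenous TF activity at TGFB1-linked cis element; gain or loss fitted relative to DMSO.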

A short description of assay [3]: ATG_VDRE_CIS: Attagene CIS-FACTORIAL HepG2 Assay for human Vitamin D Receptor Element (VDRE) (AID 2282968). The settings on record: HepG2 VDRE cis-reporter transcription, actives raise or lower the signal. In a few lines:
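RT-PCR/CE readout of reporter mRNA; HepG2, transient transfection, 24 h dosing; DMSO baseline; bidirectional analysis.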

Assay [4] addresses Estrogen receptor (Homo sapiens) (UniProt P03372). Nature of the assay: ATG_ERa_TRANS: Attagene TRANS-FACTORIAL HepG2 Assay for human Estrogen Receptor alpha (ERa) (AID 2282970; active means hit-call score of the fitted dose curve at least 0.9, where 1 is the maximum). The settings on record: HepG2 Attagene TRANS ERa GAL4 reporter, mRNA. An outline of the steps:
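Cells: HepG2, transiently transfected. Construct: GAL4-UAS reporter units regulated by exogenous NR-Gal4 chimeras. Time: 24 h. Detection: reporter mRNA by RT-PCR, capillary electrophoresis, fluorescence. Baseline: DMSO, upward fitting.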

The target in assay [5] is Steroid hormone receptor ERR1 (Homo sapiens) (UniProt P11474). Nature of the assay: ATG_ERRa_TRANS: Attagene TRANS-FACTORIAL HepG2 Assay for human Estrogen-Related Receptor alpha (ERRa) (AID 2282971; active means hit-call score of the fitted dose curve at least 0.9, where 1 is the maximum). The conditions noted are these: HepG2 Attagene TRANS reporter, ERRa transactivation. In a few lines:
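Reporter transcripts from ERRa-Gal4 chimera activity measured in transiently transfected human HepG2 cells 24 hours after dosing, using RT-PCR with 6-FAM primer extension, HpaI digestion and capillary electrophoresis; DMSO is baseline.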

For assay [6], the target named is X-box-binding protein 1 (Homo sapiens) (UniProt P17861). Nature of the assay: ATG_Xbp1_CIS: Attagene CIS-FACTORIAL HepG2 Assay for human X-box Binding Protein 1 (XBP1) (AID 2282972). The conditions noted are these: HepG2 XBP1 cis-element reporter, Attagene multiplex; actives raise or lower the signal. In a few lines: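 After a 24-hour chemical exposure of HepG2 cells carrying cis-regulated reporters, reporter mRNA levels are assessed. Quantification uses RT-PCR, 6-FAM labelling and capillary electrophoresis. Gain- or loss-of-signal is fitted against DMSO.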

Assay [7] can be described thus: ATG_M_19_TRANS: Attagene TRANS-FACTORIAL HepG2 Assay for M19 Transcription Factor (Internal Marker) (AID 2282974; active means hit-call score of the fitted dose curve at least 0.9, where 1 is the maximum). The conditions noted are these: HepG2 Attagene TRANS-FACTORIAL M19 internal marker reporter. An outline of the steps:
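Multiplexed TRANS format: HepG2 liver cells bearing transient GAL4-UAS reporter units, chemical treatment 24 h, reporter transcripts quantified by RT-PCR plus capillary electrophoresis. DMSO defines baseline.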

The nature of assay [8]: ATG_GAL4_TRANS: Attagene TRANS-FACTORIAL HepG2 Assay for GAL4 (Internal Marker) (AID 2282976; active means hit-call score of the fitted dose curve at least 0.9, where 1 is the maximum). The settings on record: HepG2 Attagene TRANS GAL4 internal marker reporter. In a few lines:
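In transfected human HepG2 liver cells dosed 24 h, GAL4 reporter mRNA serves as a baseline marker. Detection by RT-PCR with fluorescent capillary electrophoresis, activity fitted upward relative to DMSO.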

In assay [9] the target is Androgen receptor (Homo sapiens) (UniProt P10275). Nature of the assay: ATG_AR_TRANS: Attagene TRANS-FACTORIAL HepG2 Assay for human Androgen Receptor (AR) (AID 2282973; active means hit-call score of the fitted dose curve at least 0.9, where 1 is the maximum). The settings on record: HepG2 Attagene TRANS-FACTORIAL AR reporter transcription. An outline of the steps:
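Transcriptional activity of an exogenous AR–Gal4 fusion read as GAL4-UAS reporter transcript levels in transfected human HepG2 cells after 24 h dosing. Detection via RT-PCR, 6-FAM labelling, HpaI digest and capillary electrophoresis; increase over DMSO baseline.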

Assay [10] has as its target Estrogen-related receptor gamma (Homo sapiens) (UniProt P62508). Nature of the assay: ATG_ERRg_TRANS: Attagene TRANS-FACTORIAL HepG2 Assay for human Estrogen-Related Receptor gamma (ERRg) (AID 2282977; active means hit-call score of the fitted dose curve at least 0.9, where 1 is the maximum;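 further: hits increase reporter signal over DMSO so potencies reflect activators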). The settings on record: HepG2 Attagene TRANS reporter, ERRg transactivation. In a few lines: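 HepG2 cells transiently transfected with multiplexed GAL4-UAS reporter units driven by chimeric NR-Gal4 proteins; 24 h exposure. Reporter mRNA quantified by RT-PCR, fluorescent labelling, HpaI digestion and capillary electrophoresis; gain of signal vs DMSO.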

X-box-binding protein 1 (Homo sapiens), sequence (P17861 whole entry, looked up): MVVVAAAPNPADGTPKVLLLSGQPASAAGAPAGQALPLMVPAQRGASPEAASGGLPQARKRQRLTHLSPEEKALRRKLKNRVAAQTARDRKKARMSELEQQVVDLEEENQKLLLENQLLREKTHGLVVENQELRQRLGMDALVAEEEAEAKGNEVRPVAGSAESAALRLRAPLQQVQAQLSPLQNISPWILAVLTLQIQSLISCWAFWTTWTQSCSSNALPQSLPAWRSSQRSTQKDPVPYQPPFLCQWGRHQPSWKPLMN
Estrogen receptor (Homo sapiens), sequence (P03372 whole entry, looked up, the tested form may be a part): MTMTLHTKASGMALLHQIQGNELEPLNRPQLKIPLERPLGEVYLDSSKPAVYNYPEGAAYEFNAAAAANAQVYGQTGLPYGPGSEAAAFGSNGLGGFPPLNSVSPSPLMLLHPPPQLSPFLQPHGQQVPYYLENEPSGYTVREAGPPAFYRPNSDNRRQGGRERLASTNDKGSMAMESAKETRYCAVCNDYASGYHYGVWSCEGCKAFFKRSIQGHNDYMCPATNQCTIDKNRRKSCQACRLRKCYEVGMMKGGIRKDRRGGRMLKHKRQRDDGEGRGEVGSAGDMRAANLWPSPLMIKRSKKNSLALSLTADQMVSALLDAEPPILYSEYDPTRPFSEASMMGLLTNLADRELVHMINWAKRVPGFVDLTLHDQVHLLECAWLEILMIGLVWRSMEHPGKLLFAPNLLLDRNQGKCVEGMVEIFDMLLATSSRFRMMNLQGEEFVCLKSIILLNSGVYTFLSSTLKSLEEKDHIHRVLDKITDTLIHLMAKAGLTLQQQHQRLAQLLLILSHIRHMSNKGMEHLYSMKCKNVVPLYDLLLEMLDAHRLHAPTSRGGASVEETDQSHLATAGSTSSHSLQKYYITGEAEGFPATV
Estrogen-related receptor gamma (Homo sapiens), sequence (P62508 whole entry, looked up, the tested form may be a part): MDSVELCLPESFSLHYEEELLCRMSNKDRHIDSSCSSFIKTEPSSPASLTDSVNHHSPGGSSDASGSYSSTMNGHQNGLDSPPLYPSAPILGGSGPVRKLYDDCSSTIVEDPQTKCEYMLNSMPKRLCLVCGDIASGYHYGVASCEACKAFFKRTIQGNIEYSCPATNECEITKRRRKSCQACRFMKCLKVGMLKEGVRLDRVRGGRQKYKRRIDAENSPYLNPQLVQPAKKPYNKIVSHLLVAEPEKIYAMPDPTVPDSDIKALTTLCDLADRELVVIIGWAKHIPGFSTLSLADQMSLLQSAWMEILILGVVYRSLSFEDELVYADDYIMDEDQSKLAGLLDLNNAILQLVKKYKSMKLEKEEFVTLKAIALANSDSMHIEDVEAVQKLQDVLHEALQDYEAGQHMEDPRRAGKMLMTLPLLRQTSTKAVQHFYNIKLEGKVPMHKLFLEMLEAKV
Androgen receptor (Homo sapiens), sequence (P10275 whole entry, looked up, the tested form may be a part): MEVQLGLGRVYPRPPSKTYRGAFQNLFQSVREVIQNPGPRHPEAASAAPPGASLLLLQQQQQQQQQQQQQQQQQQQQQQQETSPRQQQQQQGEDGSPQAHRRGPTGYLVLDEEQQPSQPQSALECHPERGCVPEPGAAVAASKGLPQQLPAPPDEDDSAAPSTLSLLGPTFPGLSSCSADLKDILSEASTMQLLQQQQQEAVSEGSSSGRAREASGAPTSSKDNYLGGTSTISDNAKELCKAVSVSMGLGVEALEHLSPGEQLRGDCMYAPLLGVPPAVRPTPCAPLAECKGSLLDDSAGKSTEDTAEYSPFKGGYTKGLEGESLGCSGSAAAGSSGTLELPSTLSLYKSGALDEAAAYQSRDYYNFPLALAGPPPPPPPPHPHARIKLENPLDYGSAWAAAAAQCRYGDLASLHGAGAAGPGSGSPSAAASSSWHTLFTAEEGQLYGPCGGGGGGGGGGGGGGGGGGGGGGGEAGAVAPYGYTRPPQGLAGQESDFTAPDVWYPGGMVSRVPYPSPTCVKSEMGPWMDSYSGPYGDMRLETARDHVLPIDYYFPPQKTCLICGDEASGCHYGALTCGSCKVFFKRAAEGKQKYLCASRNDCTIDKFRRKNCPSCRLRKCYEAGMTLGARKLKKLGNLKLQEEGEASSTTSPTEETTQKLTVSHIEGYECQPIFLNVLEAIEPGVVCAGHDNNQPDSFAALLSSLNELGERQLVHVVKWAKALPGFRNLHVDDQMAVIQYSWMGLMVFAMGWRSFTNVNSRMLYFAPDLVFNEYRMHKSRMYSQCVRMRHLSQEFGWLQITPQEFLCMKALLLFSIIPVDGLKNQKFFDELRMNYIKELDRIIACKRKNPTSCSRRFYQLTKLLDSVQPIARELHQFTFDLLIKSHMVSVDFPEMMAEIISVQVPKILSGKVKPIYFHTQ
Steroid hormone receptor ERR1 (Homo sapiens), sequence (P11474 whole entry, looked up, the tested form may be a part): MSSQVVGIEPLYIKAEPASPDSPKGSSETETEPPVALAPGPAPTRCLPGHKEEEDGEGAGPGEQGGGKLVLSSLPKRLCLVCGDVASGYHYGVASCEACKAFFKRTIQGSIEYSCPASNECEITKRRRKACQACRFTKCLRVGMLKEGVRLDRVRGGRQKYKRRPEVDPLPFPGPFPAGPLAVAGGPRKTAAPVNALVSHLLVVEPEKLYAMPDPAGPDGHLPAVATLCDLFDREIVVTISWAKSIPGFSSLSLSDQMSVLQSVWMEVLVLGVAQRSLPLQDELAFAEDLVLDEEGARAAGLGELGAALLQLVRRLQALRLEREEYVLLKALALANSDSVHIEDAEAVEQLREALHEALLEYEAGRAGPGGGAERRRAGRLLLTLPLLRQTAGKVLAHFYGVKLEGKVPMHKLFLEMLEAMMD

`[O-][Cl+]O`: the molecule was called inactive in assay [1], in assay [2], in assay [3], in [4], in [5] and in assay [6]. Further, the outcome in [7] and in [8] was inactive.

In the case of `Brc1ccc(Oc2ccccc2)cc1`, the outcome in assay [1], in assay [2], in [3], in [4] and in assay [6] was inactive.

As for `O=[N+]([O-])C(Br)(CO)CO`, the molecule was called inactive in [1], in assay [4] and in assay [9]. Also, the figures for the AC50 in assay [2], in assay [3] and in [6] were 23.4 µM (active), 127 µM (active) and 145 µM (active), respectively.

Consider `Cc1cc(N=Nc2ccccc2C)ccc1N`, for which the molecule was classed as inactive in assay [1], in assay [2], in [5], in assay [9], in assay [7] and in assay [10]. In addition, the AC50 in assay [3] was 22.9 µM (active); in assay [6] it was 19.3 µM (active).

Turning to `Nc1ccc([N+](=O)[O-])cc1`, the molecule was called inactive in assay [1], in [2], in assay [3], in [5], in [6] and in [7].

Regarding `COC(=O)c1ccccc1N`, the outcome in [1], in [2], in assay [3], in assay [5], in [6] and in [7] was inactive.

For the molecule `Clc1ccc(Cl)c(Cl)c1`, the result in [1], in assay [2], in assay [3], in assay [5], in assay [6] and in assay [8] was inactive.

As for `Nc1cc(Cl)cc(C(=O)O)c1Cl`, the outcome in assay [1], in [2], in [3], in assay [5], in [6] and in assay [10] was inactive.

`ClC1=C(Cl)[C@]2(Cl)[C@H]3[C@H]([C@@H]4C=C[C@H]3C4)[C@@]1(Cl)C2(Cl)Cl`: the call in assay [1], in assay [2] and in assay [7] was inactive. For the same molecule, the AC50 in [3] was 11.7 µM (active); in assay [4] it was 11.5 µM (active); in [6], 33.4 µM (active).

Turning to `O=C(Oc1ccc(Br)cc1)N1CCN2CCC1CC2`, the result in [1], in [2], in [3], in assay [4], in [6] and in assay [7] was inactive. The molecule was called inactive in assay [8].

For the molecule `Clc1ccc(C(c2ccc(Cl)cc2)C(Cl)Cl)cc1`, the call in [1], in assay [2], in assay [7] and in assay [8] was inactive. In addition, the AC50 in assay [3] was 15.7 µM (active); in [4], 16.2 µM (active); in assay [6] it was 56.2 µM (active).

On to `COc1cc(C=O)cc2c1[C@H](COC(N)=O)[C@]1(OC(C)=O)ON2C[C@H]2[C@@H]1N2C(C)=O`, for which the AC50 in [1] was 57.3 µM (active); in [2] it was 60.4 µM (active); in assay [3] it was 0.146 µM (active); in assay [6], 33.4 µM (active). Moreover, the result in assay [4], in [5] and in assay [8] was inactive.

With `CN(C)c1ccccc1`, the molecule was called inactive in assay [1], in assay [2], in assay [3], in [5], in assay [6] and in [8]. Besides, the molecule was called inactive in assay [10].

For `Clc1ccc(C(c2ccc(Cl)cc2)C(Cl)(Cl)Cl)cc1`, the molecule was classed as inactive in assay [1], in assay [2], in assay [3], in assay [5], in [6] and in assay [7]. Besides, the result in [8] was inactive.

In the case of `O=C(N[C@H](c1ccccc1)[C@@H]1CN2CCC1CC2)c1c(Cl)ccc(C(F)(F)F)c1Cl`, the call in assay [1], in assay [2], in [3], in [5], in assay [6] and in assay [10] was inactive.

As to `Nc1ccc(N=Nc2ccccc2)cc1`, the AC50 is 100 µM (active) in [1], 54 µM (active) in assay [3], 33 µM (active) in [4] and 73.9 µM (active) in [6]. Moreover, the call in assay [2], in assay [5], in assay [7] and in [10] was inactive.

As to `CNC(=O)Oc1cccc2c1OC(C)(C)C2`, the result in [1], in assay [2], in assay [3], in assay [4], in assay [6] and in [9] was inactive. The result in assay [7] was inactive.

The AC50 is the midpoint of the concentration-response curve, whichever way the signal moves.
